The record followed here is PubChem BioAssay AID709 (SRMLSC, 2007).

The whole screen tested about 65,000 compounds, of which about 3,600 (5.5%) were called active.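 Rule for the calls: active = at 10 µM, mean starting fluorescence two-fold or more over control wells; inactive = the rest.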 Many of the other results were omitted from the sample, so actives are more common in it than they were.

A short description of this assay: intrinsic fluorescence of library compounds, ex339/em460 – biochemical, MLSMR library, data from DPM-DC assay, artefact control, profiling panel (AID 709).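 Note: signal is the first read of a kinetic run.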 The conditions noted are these: compound autofluorescence, ex339/em460 nm, NADH buffer; at 10 µM; stronger effect = higher value; 1 = no-compound wells, NADH background.
Consider `Cc1cc(C)c2cc(CN(Cc3cccs3)Cc3nnnn3CC3CCCO3)c(=O)[nH]c2c1` (stereo unspecified), for which the fluorescence fold increase is 1.16 (inactive).

For `CC(=O)Oc1ccc2c(C)c(CC(C)O)c(=O)oc2c1` (stereo unspecified), the fluorescence fold increase is 3.67 (active).

With `Cc1occc1C(=O)Nc1nnc(C2CCCCC2)s1`, the fluorescence fold increase is 1.04 (inactive).

On to `O=C1CC(c2cccc(F)c2)C2=C(CCCC2=O)N1` (stereo unspecified), for which the fluorescence fold increase was 1.17 (inactive).

Take `CCOC(=O)N1CCN(Cc2oc(CO)cc(=O)c2O)CC1`: the fluorescence fold increase was 1.04 (inactive).

In the case of `CCOC(=O)c1cc2cc(C)ccc2[nH]1`, the fluorescence fold increase was 1.67 (inactive).

On to `O=C1CC2(CCCCC2)Oc2ccc(OCC(=O)N3CCOCC3)cc21`, for which the fluorescence fold increase was 5.15 (active).

For the compound `COCCCn1c2nc3ccccc3nc2c2c(=O)n(Cc3ccc(Cl)cc3)c(C)nc21`, the fluorescence fold increase was 3.88 (active).

Consider `CCOC(=O)CSc1nnc(NC(=O)c2cccc(S(=O)(=O)N3CCCCC3)c2)s1`, for which the fluorescence fold increase is 1 (inactive).

For `O=C(O)C1CCCCC1C(=O)Nc1ccc(Cl)cc1` (stereo unspecified), the fluorescence fold increase was 1.08 (inactive).

As for `CCOc1ccc(-n2c(SC(C)C(=O)OC)nc3c(c2=O)SCC3)cc1` (stereo unspecified), the fluorescence fold increase was 1.06 (inactive).

`COc1ccccc1N1CCN(C(=O)Cn2nnc(-c3cccs3)n2)CC1`: the fluorescence fold increase was 1.07 (inactive).

Consider `Cc1cc(C)nc(NC(=O)C(C)N2C(=O)c3ccccc3C2=O)n1` (stereo unspecified), for which the fluorescence fold increase is 1.09 (inactive).

`Cc1nc(Nc2ccc3c(c2)OCCO3)c2nnn(Cc3ccccc3Cl)c2n1`: the fluorescence fold increase is 2.39 (active).

Turning to `O=C(CCn1c(=S)[nH]c2ccccc2c1=O)NCCCN1CCCC1=O`, the fluorescence fold increase was 0.98 (inactive).

For the compound `COc1ccc(CCn2c(-c3ccco3)nc3nc4ccccc4nc32)cc1OC`, the fluorescence fold increase is 1.07 (inactive).

For the compound `Cc1nc2ccc(NC(=O)N3CCC(c4ccccc4)C3)cc2nc1C` (stereo unspecified), the fluorescence fold increase is 2.93 (active).

As for `COC(=O)c1ccccc1NC(=O)c1ccccc1NS(C)(=O)=O`, the fluorescence fold increase was 1.13 (inactive).

Turning to `C1=C(CCNc2ncnc3c2cnn3-c2ccccc2)CCCC1`, the fluorescence fold increase is 1.05 (inactive).

For `CC(C)C(=O)N1CCN(c2nc(-c3ccccc3)c3c(c2C#N)CC(C)(C)OC3)CC1`, the fluorescence fold increase was 2.34 (active).

For `Cc1ccc(OCC(=O)Nc2ccc(-c3nc4ncccc4o3)cc2)cc1`, the fluorescence fold increase is 3.7 (active).

As to `Cc1cc(C)cc(N(CC(=O)Nc2c(C)n(C)n(-c3ccccc3)c2=O)S(C)(=O)=O)c1`, the fluorescence fold increase is 1.04 (inactive).

For `O=C(NCc1ccc(Cl)c(Cl)c1)c1cccnc1`, the fluorescence fold increase was 0.91 (inactive).

With `CCCOC(=O)c1cc2ccccc2oc1=O`, the fluorescence fold increase was 1.51 (inactive).

As for `O=C(c1ccco1)N1CCN(c2cccc(Cl)c2)CC1`, the fluorescence fold increase was 1.03 (inactive).

Turning to `O=C(CSc1nnnn1C1CCCC1)Nc1ccc2c(c1)OCCO2`, the fluorescence fold increase is 1.11 (inactive).

Regarding `O=C(C1CCN(S(=O)(=O)Cc2ccccc2)CC1)N1CCCc2ccccc21`, the fluorescence fold increase is 1.08 (inactive).

As for `Cn1c(=O)c2cn(-c3cccc4ccccc34)cc2n(C)c1=O`, the fluorescence fold increase is 1.28 (inactive).

Take `COc1ccc(CCNC(=O)C2CCN(c3nn4c(=O)cc(C)nc4s3)CC2)cc1OC`: the fluorescence fold increase is 1.05 (inactive).

On to `Cc1cc(O)ccc1-c1cnc2ccccc2n1`, for which the fluorescence fold increase is 1.05 (inactive).

Regarding `Cc1ccccc1CSc1nnc(-c2ccccn2)n1N`, the fluorescence fold increase was 1.08 (inactive).

Turning to `COc1ccc(OC)c(C(=O)c2coc3ccc(O)c(CN4CCOCC4)c23)c1`, the fluorescence fold increase was 1.03 (inactive).

For the compound `Cc1ccc(-c2c3c(=O)n(C)c(=O)n(C)c3cn2-c2ccccc2O)cc1`, the fluorescence fold increase was 3.24 (active).

For `O=c1cc(-c2ccccc2)nc(N2CCCCC2)[nH]1`, the fluorescence fold increase is 1.26 (inactive).

`COc1ccc2[nH]c(=O)c(CN(CC3CCCO3)C(=O)Nc3ccccc3)cc2c1` (stereo unspecified): the fluorescence fold increase was 2.91 (active).

In the case of `C=CCSC1=C(C#N)C(c2cc(Br)c(O)c(OC)c2)CC(=O)N1` (stereo unspecified), the fluorescence fold increase is 1.07 (inactive).

Turning to `COc1cc(C2C(C(=O)c3ccc(C)o3)=C(O)C(=O)N2Cc2cccnc2)ccc1O` (stereo unspecified), the fluorescence fold increase is 1.02 (inactive).

`O=C(c1cccs1)N(C(=O)c1cccs1)c1ccccn1`: the fluorescence fold increase is 1.09 (inactive).

`O=C(Nc1nncs1)c1ccccc1NS(=O)(=O)c1cccs1`: the fluorescence fold increase was 2.5 (active).

As to `COc1cc(-c2nc(-c3ccncc3)no2)cc(OC)c1OC`, the fluorescence fold increase was 1.03 (inactive).

For `O=C1C2(c3ccccc3)CN(CCCO)CC1(c1ccccc1)CN(CCCO)C2`, the fluorescence fold increase was 1 (inactive).

On to `Brc1cnc(N2CCCC2)nc1N1CCCCC1`, for which the fluorescence fold increase was 1.08 (inactive).

Consider `COc1ccc(-c2c3c(=O)n(C)c(=O)n(C)c3cn2-c2cccc(OC)c2)cc1`, for which the fluorescence fold increase is 1.94 (inactive).

In the case of `O=C(O)CC(c1ccccc1)n1cnnn1` (stereo unspecified), the fluorescence fold increase was 1.14 (inactive).

`O=C(CS(=O)(=O)Cc1ccccc1)Nc1cccnc1`: the fluorescence fold increase is 1.1 (inactive).

`Cc1ccc(Cn2c(NC(=O)c3ccco3)nc3ccccc32)cc1`: the fluorescence fold increase was 1.32 (inactive).

For the compound `COC(=O)COc1ccc2oc(=O)cc(C)c2c1`, the fluorescence fold increase is 2.31 (active).

Take `CC(C)(C)n1nnc(CCc2nnn(C(C)(C)C)n2)n1`: the fluorescence fold increase is 1.09 (inactive).

For the compound `CCOc1ccc(CNC(=O)C2CCC(=O)N2C2CCCC2)cc1OC` (stereo unspecified), the fluorescence fold increase is 1.07 (inactive).

`O=C(O)C1CCN(S(=O)(=O)N2CCOCC2)CC1`: the fluorescence fold increase was 1.1 (inactive).

Take `CCOc1cc(NC(=O)c2ccco2)c(OCC)cc1NC(=O)COc1ccccc1`: the fluorescence fold increase was 3.91 (active).

Turning to `CCC1CCCCN1C(=O)Nc1cccc(NC(=O)N2CCCCC2CC)c1` (stereo unspecified), the fluorescence fold increase was 1.13 (inactive).

Turning to `c1ccc(-c2[nH]ncc2-c2nc3ccccc3[nH]2)cc1`, the fluorescence fold increase was 1.2 (inactive).

For `CC(C)c1nc(N2CCOCC2)c(C#N)c2c1COC(C)(C)C2`, the fluorescence fold increase is 2.28 (active).

On to `CC1(C)CN=C(N2CCN(c3ncnc4sc5c(c34)CCCC5)CC2)S1`, for which the fluorescence fold increase is 1.03 (inactive).

Turning to `CCCC(=O)NC(C)C(c1cccs1)N1CCN(c2ccccc2)CC1` (stereo unspecified), the fluorescence fold increase was 0.99 (inactive).

On to `CCCS(=O)(=O)N1CCC(C(=O)NCCc2ccc(OC)c(OC)c2)CC1`, for which the fluorescence fold increase was 1.09 (inactive).

As for `CC(C)Cc1nc(N2CCOCC2)c(C#N)c2c1CCC2`, the fluorescence fold increase was 1.97 (inactive).

As for `CC1CN(C(=O)c2ccc3c(c2)OCO3)OC(c2ccccc2)O1` (stereo unspecified), the fluorescence fold increase was 1.07 (inactive).

For `CS(=O)(=O)N(CC(=O)NCc1ccco1)c1ccc2c(c1)OCO2`, the fluorescence fold increase was 1.14 (inactive).

For `CC1CN(c2cc(=O)n(Cc3ccc(F)cc3)c(=O)[nH]2)CC(C)O1` (stereo unspecified), the fluorescence fold increase is 1.08 (inactive).

On to `CCOC(=O)c1ccc(NC(=O)CSc2ncccn2)cc1`, for which the fluorescence fold increase is 1.02 (inactive).

As to `COc1ccc(C(=O)Nc2nncs2)c(OC)c1`, the fluorescence fold increase is 1.05 (inactive).

With `COCCCNC(=O)CSc1nc2ccc(N3CCOCC3)cc2c(=O)n1CCc1ccccc1`, the fluorescence fold increase was 2.61 (active).

In the case of `O=C(NCCC1=CCCCC1)C1CCN(Cc2cnn(-c3ccccc3)c2-n2cccc2)CC1`, the fluorescence fold increase was 1.16 (inactive).

Turning to `CCN(CC(=O)NC(C)C)C(=O)CCNC(=O)c1ccc(Cl)cc1`, the fluorescence fold increase was 1.13 (inactive).

As for `COc1ccc(-n2c(C)nc3c(cnn3-c3ccccc3)c2=O)cc1`, the fluorescence fold increase was 1.1 (inactive).

With `Cn1c(=O)c2c(nc(CN3CCOCC3)n2Cc2ccccc2)n(C)c1=O`, the fluorescence fold increase was 1.04 (inactive).

As for `CC(=O)Nc1cccc(-c2cnc3ccccc3n2)c1`, the fluorescence fold increase is 1.09 (inactive).

Turning to `Cc1ccc(S(=O)(=O)Nc2ccc3ncccc3c2)cc1`, the fluorescence fold increase was 1.18 (inactive).

Regarding `CCCCNc1nc2ccccc2nc1NS(=O)(=O)c1cccs1`, the fluorescence fold increase is 1.35 (inactive).

Turning to `CCCCOc1ccc(Cl)cc1CSc1nncn1N`, the fluorescence fold increase is 1.07 (inactive).

Regarding `Cc1cc(C)nc(SCc2nnc(SCC(=O)OC3CCCCC3)o2)n1`, the fluorescence fold increase was 1.08 (inactive).

As to `O=P(c1ccc2c(c1)OCCO2)(N1CCOCC1)N1CCOCC1`, the fluorescence fold increase is 1.13 (inactive).

As for `CCOc1ccccc1C1C(C(=O)OC)=CN(C)C=C1C(=O)OC`, the fluorescence fold increase was 4.81 (active).

Regarding `CCOC(=O)c1cc(-c2ccc(Cl)s2)nc2c1c(C)nn2C`, the fluorescence fold increase is 3.19 (active).

With `CCc1ccc(NC(=O)CSc2nc3ccccc3c(=O)n2CCN2CCOCC2)cc1`, the fluorescence fold increase is 1.09 (inactive).

As for `CCOC(=O)c1[nH]c2ccc(OC)cc2c1NC(=O)N1CCOCC1`, the fluorescence fold increase was 3.83 (active).

Consider `O=C(CN1CCN(C(=O)c2cccc(F)c2)CC1)Nc1ccccc1F`, for which the fluorescence fold increase was 1.17 (inactive).

With `Cc1ccc2cc(C#N)c(SCC(=O)NCC3CCCO3)nc2c1C` (stereo unspecified), the fluorescence fold increase was 1.14 (inactive).

`Cc1ccc2c(c1)N(C(=O)CCC(=O)N1CCc3ccccc3C1)CCO2`: the fluorescence fold increase was 1.17 (inactive).

Regarding `O=C(CCN1C(=O)c2ccccc2C1=O)NCCN1CCOCC1`, the fluorescence fold increase is 1.02 (inactive).

As to `Cc1ccccc1NC(=O)Cc1nnc(SCC(=O)N2CCN(c3ccccc3)CC2)n1C`, the fluorescence fold increase is 1 (inactive).

With `COC(=O)c1c(NC(=O)CSc2nncs2)sc2c1CCCCC2`, the fluorescence fold increase was 1.1 (inactive).

As to `COc1cc2ccccc2cc1C(=O)Nc1ccc(S(=O)(=O)Nc2cc(C)on2)cc1`, the fluorescence fold increase was 1.32 (inactive).

`O=C(CN1C(=O)CCC1=O)Nc1ccc(S(=O)(=O)N2CCOCC2)cc1`: the fluorescence fold increase was 1.15 (inactive).

With `O=C(Nc1cccc(OCC(=O)N2CCOCC2)c1)C1CCCCC1`, the fluorescence fold increase was 1.05 (inactive).

Turning to `C=CCn1c(C(C)NC(=O)CC)nc2ccccc21` (stereo unspecified), the fluorescence fold increase was 1.1 (inactive).

For the compound `C=CCn1c(N)c(C(=O)OCC(C)C)c2nc3ccccc3nc21`, the fluorescence fold increase was 3.79 (active).

Consider `CCc1ccc(NC(=O)CSc2nnc(-c3cnccn3)n2Cc2ccco2)cc1`, for which the fluorescence fold increase was 1.06 (inactive).

With `COC(=O)c1ccc(OC(=O)c2nn(C)cc2Cl)c(OC)c1`, the fluorescence fold increase was 1.11 (inactive).

With `COc1cc(OC)cc(C(=O)Nc2ncc3c(n2)CC(C)(C)CC3=O)c1`, the fluorescence fold increase was 1.1 (inactive).

For `Clc1cccc(-c2nc3nc4ccccc4nc3n2Cc2ccco2)c1`, the fluorescence fold increase is 1.65 (inactive).

Regarding `COc1ccc(C2C3=C(OC(C)=O)c4ccccc4C3=Nc3c2c(=O)n(C)c(=O)n3C)cc1` (stereo unspecified), the fluorescence fold increase was 1.09 (inactive).

Consider `CC(C)CC(=O)N=C1SC2CS(=O)(=O)CC2N1CCc1ccccc1` (stereo unspecified), for which the fluorescence fold increase was 1.1 (inactive).

`CCOC(=O)c1oc2ccccc2c1NC(=O)c1cccs1`: the fluorescence fold increase is 1.25 (inactive).

As for `O=C(Cn1nnc2ccccc2c1=O)Nc1cc(C(F)(F)F)ccc1N1CCOCC1`, the fluorescence fold increase is 1.02 (inactive).

For the compound `CCCOc1ccc(CN(CCO)CCO)cc1C(=O)OC`, the fluorescence fold increase was 1.07 (inactive).

As to `O=C(O)Cc1ccc(NC(=O)C2CCCCC2C(=O)O)cc1` (stereo unspecified), the fluorescence fold increase is 1.09 (inactive).

With `NC(=O)COc1ccc2c3c(c(=O)oc2c1)CCCCC3`, the fluorescence fold increase is 3.71 (active).

As to `COc1cccc(NC(=O)CN(C)S(=O)(=O)c2ccc(C)cc2)c1`, the fluorescence fold increase is 1.1 (inactive).
